Test results: PubChem BioAssay (EPA / NIEHS)
Calls of active or inactive are those of the source. How the source made its calls: active means hit-call score of the fitted dose curve at least 0.9, where 1 is the maximum; inactive means score below 0.9.

Tests used:
Conditions in all cases: mRNA level, 48 h; actives raise or lower the signal
[1] = read-out: Cytochrome P450 3A4 (Homo sapiens) (UniProt P08684); test: LTEA_HepaRG_CYP3A4: Life Technologies and Expression Analysis (LTEA) Assay for CYP3A4 using HepaRG (AID 2283487)
Procedure, shortened: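 In a human hepatic line (HepaRG), duplicate wells were treated 48 h with up to 100 uM chemical in half-log dilutions. Endpoint: CYP3A4 mRNA induction or loss relative to 0.5% DMSO vehicle, by qRT-PCR.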

[2] = read-out: DNA damage-inducible transcript 3 (DDIT3), DDIT3 (gene 1649); test: LTEA_HepaRG_DDIT3: Life Technologies and Expression Analysis (LTEA) Assay for DNA damage-inducible transcript 3 (DDIT3) using HepaRG (AID 2283488)
Procedure, shortened: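 qRT-PCR readout (Fluidigm TaqMan), housekeeping-normalized to ACTB, GAPDH, POLR2A. HepaRG cells, 48 h exposure, 8-point half-log series from 100 uM in 0.5% DMSO, duplicates. Gain or loss of signal fitted against DMSO baseline.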

[3] = read-out: Pro-epidermal growth factor (Homo sapiens) (UniProt P01133); test: LTEA_HepaRG_EGF: Life Technologies and Expression Analysis (LTEA) Assay for Epidermal growth factor (EGF) using HepaRG (AID 2283489)
Procedure, shortened: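 EGF expression changes in human HepaRG cells are scored by bidirectional fitting relative to 0.5% DMSO controls. Chemicals are tested at eight half-log concentrations up to 100 uM for 48 h in serum-free induction medium.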

[4] = read-out: Early growth response protein 1 (EGR1) transcription factor, EGR1 (gene 1958); test: LTEA_HepaRG_EGR1: Life Technologies and Expression Analysis (LTEA) Assay for Early growth response protein 1 (EGR1) transcription factor using HepaRG (AID 2283490)
Procedure, shortened: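 EGR1 expression change in human HepaRG after 48 h chemical exposure, assessed by housekeeping-normalized qRT-PCR; concentration-response up to 100 uM, fitted in both directions against DMSO controls.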

[5] = read-out: Ezrin (EZR), EZR (gene 7430); test: LTEA_HepaRG_EZR: Life Technologies and Expression Analysis (LTEA) Assay for Ezrin (EZR) using HepaRG (AID 2283491)
Procedure, shortened: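 Gain or loss of EZR mRNA is scored relative to 0.5% DMSO in human HepaRG cultures treated 48 h with test chemicals in duplicate, eight half-log concentrations from 100 uM.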

[6] = read-out: Cytochrome P450 3A7 (Homo sapiens) (UniProt P24462); test: LTEA_HepaRG_CYP3A7: Life Technologies and Expression Analysis (LTEA) Assay for CYP3A7 using HepaRG (AID 2283492)
Procedure, shortened: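 Cells were thawed, plated, cultured 48 h, then treated for a further 48 h with chemicals (eight-point half-log series from 100 uM, 0.5% DMSO). RNA was isolated and CYP3A7 expression quantified by qRT-PCR normalised to ACTB, GAPDH and POLR2A.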

CYP3A5 (gene 1577) = test: LTEA_HepaRG_CYP3A5: Life Technologies and Expression Analysis (LTEA) Assay for CYP3A5 using HepaRG (AID 2283493)
Procedure, shortened: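 qRT-PCR read-out: CYP3A5 transcript in HepaRG lysates, housekeeping-normalized (ACTB/GAPDH/POLR2A), fitted bidirectionally against 0.5% DMSO baseline. Exposure 48 h, eight half-log concentrations up to 100 uM, duplicates.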

[7] = read-out: Fatty Acid-Binding Protein 1 (FABP1), FABP1 (gene 2168); test: LTEA_HepaRG_FABP1: Life Technologies and Expression Analysis (LTEA) Assay for Fatty Acid-Binding Protein 1 (FABP1) using HepaRG (AID 2283494)
Procedure, shortened: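 Values reflect bidirectional concentration-response fitting of FABP1 mRNA change against 0.5% DMSO controls. Human HepaRG cultures received eight half-log doses (top 100 uM) for 48 h; expression quantified by TaqMan qRT-PCR with housekeeping-gene normalization.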

[8] = read-out: Cytochrome P450 4A22 (Homo sapiens) (UniProt Q5TCH4); test: LTEA_HepaRG_CYP4A22: Life Technologies and Expression Analysis (LTEA) Assay for Cytochrome P450 4A22 (CYP4A22) using HepaRG (AID 2283495)
Procedure, shortened: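 Cryopreserved HepaRG cells, plated and cultured 48 h, then switched to serum-free induction medium and treated 48 h (duplicates, up to 100 uM, half-log steps, 0.5% DMSO). Expression change of CYP4A22 was fitted bidirectionally against vehicle.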

[9] = read-out: Cytochrome P450 7A1 (Homo sapiens) (UniProt P22680); test: LTEA_HepaRG_CYP7A1: Life Technologies and Expression Analysis (LTEA) Assay for Cytochrome P450 7A1 (CYP7A1) using HepaRG (AID 2283496)
Procedure, shortened: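 Using 0.5% DMSO as vehicle and baseline, chemicals were tested in duplicate over an 8-point range from 100 uM on HepaRG cells for 48 h; qRT-PCR signals were normalised to ACTB, GAPDH and POLR2A.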

[10] = read-out: Glutathione S-Transferase (GSTA2), GSTA2 (gene 2939); test: LTEA_HepaRG_GSTA2: Life Technologies and Expression Analysis (LTEA) Assay for Glutathione S-Transferase (GSTA2) using HepaRG (AID 2283497)
Procedure, shortened: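 Oxidative-stress marker GSTA2 is quantified by TaqMan qRT-PCR in HepaRG cultures treated 48 h across an eight-point range to 100 uM. Expression is normalized to endogenous controls and compared with 0.5% DMSO vehicle.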

[11] = read-out: Glutamate-cysteine ligase catalytic (GCLC), GCLC (gene 2729); test: LTEA_HepaRG_GCLC: Life Technologies and Expression Analysis (LTEA) Assay for Glutamate-cysteine ligase catalytic (GCLC) using HepaRG (AID 2283498)
Procedure, shortened: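 Oxidative-stress marker GCLC is measured as mRNA change in human HepaRG liver cells after 48 h chemical treatment in 0.5% DMSO, eight concentrations from 100 uM. Activity is fitted bidirectionally against vehicle.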

[12] = read-out: growth arrest and DNA damage 45 (GADD45G), GADD45G (gene 10912); test: LTEA_HepaRG_GADD45G: Life Technologies and Expression Analysis (LTEA) Assay for growth arrest and DNA damage 45 (GADD45G) using HepaRG (AID 2283499)
Procedure, shortened: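 Human hepatic HepaRG line treated 48 h with chemicals (eight concentrations, half-log steps from 100 uM); transcript induction or repression of GADD45G scored by qRT-PCR versus DMSO vehicle.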

[13] = read-out: Glutamate-cysteine ligase regulatory (GCLM), GCLM (gene 2730); test: LTEA_HepaRG_GCLM: Life Technologies and Expression Analysis (LTEA) Assay for Glutamate-cysteine ligase regulatory (GCLM) using HepaRG (AID 2283500)
Procedure, shortened: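 HepaRG, 48 h dosing, 100 uM top, half-log x8, 0.5% DMSO vehicle. Readout: GCLM mRNA by TaqMan qRT-PCR, housekeeping-normalized (ACTB/GAPDH/POLR2A). Curves fit bidirectionally vs DMSO baseline.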

[14] = read-out: Glutathione S-transferase M3 (GSTM3), GSTM3 (gene 2947); test: LTEA_HepaRG_GSTM3: Life Technologies and Expression Analysis (LTEA) Assay for Glutathione S-transferase M3 (GSTM3) using HepaRG (AID 2283501)
Procedure, shortened: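 Changes in GSTM3 expression, an oxidative-stress marker, were scored by bidirectional curve fitting against 0.5% DMSO vehicle. Human HepaRG cultures received chemicals for 48 h in duplicate, highest concentration 100 uM with half-log dilutions.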

[15] = read-out: Heat shock 70 kDa protein 1 (HSPA1A), gene 3303; test: LTEA_HepaRG_HSPA1A: Life Technologies and Expression Analysis (LTEA) Assay for Heat shock 70 kDa protein 1 (HSPA1A) using HepaRG (AID 2283502)
Procedure, shortened: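 HepaRG, 48 h exposure, 8-pt half-log CRC from 100 uM in 0.5% DMSO, duplicates. Readout: TaqMan qRT-PCR of HSPA1A mRNA, housekeeping-normalized (ACTB/GAPDH/POLR2A). Bidirectional fit vs 0.5% DMSO baseline.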

[16] = read-out: Hypoxia-inducible factor 1-alpha (Homo sapiens) (UniProt Q16665); test: LTEA_HepaRG_HIF1A: Life Technologies and Expression Analysis (LTEA) Assay for Hypoxia-inducible factor 1 (HIF1A) Trancription factor using HepaRG (AID 2283503)
Procedure, shortened: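 Gain- or loss-of-signal HIF1A mRNA changes are fitted against a DMSO baseline. HepaRG cultures receive eight concentrations, highest 100 uM, for 48 h in serum-free induction medium with 0.5% DMSO.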

[17] = read-out: 3-Hydroxy-3-Methylglutaryl-CoA Synthase 2 (HMGCS2), HMGCS2 (gene 3158); test: LTEA_HepaRG_HMGCS2: Life Technologies and Expression Analysis (LTEA) Assay for 3-Hydroxy-3-Methylglutaryl-CoA Synthase 2 (HMGCS2) using HepaRG (AID 2283504)
Procedure, shortened: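 Expression of HMGCS2 in human HepaRG liver cells is measured by qRT-PCR 48 h after dosing (highest 100 uM, half-log series, 0.5% DMSO). Values come from bidirectional concentration-response fitting with DMSO as baseline.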

HGF (gene 3082) = test: LTEA_HepaRG_HGF: Life Technologies and Expression Analysis (LTEA) Assay for Hepatocyte Growth Facto (HGF) using HepaRG (AID 2283505)
Procedure, shortened: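 Gain or loss of HGF mRNA in human HepaRG liver cells after 48 h chemical exposure; eight concentrations up to 100 uM with 0.5% DMSO vehicle, quantified by TaqMan qRT-PCR.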

[18] = read-out: Insulin Like Growth Factor 1 (IGF1), IGF1 (gene 3479); test: LTEA_HepaRG_IGF1: Life Technologies and Expression Analysis (LTEA) Assay for Insulin Like Growth Factor 1 (IGF1) using HepaRG (AID 2283506)
Procedure, shortened: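 qRT-PCR readout of IGF1 mRNA, normalized to three housekeeping genes, after 48 h chemical exposure of HepaRG cells. Concentrations: 8-point half-log series, top 100 uM, 0.5% DMSO vehicle. Gain or loss fitted against DMSO baseline.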

Measured: AC50

Chain of Cytochrome P450 3A4 (Homo sapiens) (P08684 whole entry, looked up): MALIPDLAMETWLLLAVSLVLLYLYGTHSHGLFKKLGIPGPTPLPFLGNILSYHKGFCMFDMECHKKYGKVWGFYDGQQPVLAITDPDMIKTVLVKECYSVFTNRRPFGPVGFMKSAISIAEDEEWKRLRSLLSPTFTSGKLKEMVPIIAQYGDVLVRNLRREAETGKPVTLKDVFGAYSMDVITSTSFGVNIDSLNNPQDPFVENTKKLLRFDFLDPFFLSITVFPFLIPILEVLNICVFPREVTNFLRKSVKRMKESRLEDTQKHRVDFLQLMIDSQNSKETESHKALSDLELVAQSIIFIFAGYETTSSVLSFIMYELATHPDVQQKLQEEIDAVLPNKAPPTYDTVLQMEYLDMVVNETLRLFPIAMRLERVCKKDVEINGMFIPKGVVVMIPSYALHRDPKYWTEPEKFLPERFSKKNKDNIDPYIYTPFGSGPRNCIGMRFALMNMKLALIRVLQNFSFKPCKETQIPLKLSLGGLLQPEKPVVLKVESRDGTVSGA
Chain of Hypoxia-inducible factor 1-alpha (Homo sapiens) (Q16665 whole entry, looked up): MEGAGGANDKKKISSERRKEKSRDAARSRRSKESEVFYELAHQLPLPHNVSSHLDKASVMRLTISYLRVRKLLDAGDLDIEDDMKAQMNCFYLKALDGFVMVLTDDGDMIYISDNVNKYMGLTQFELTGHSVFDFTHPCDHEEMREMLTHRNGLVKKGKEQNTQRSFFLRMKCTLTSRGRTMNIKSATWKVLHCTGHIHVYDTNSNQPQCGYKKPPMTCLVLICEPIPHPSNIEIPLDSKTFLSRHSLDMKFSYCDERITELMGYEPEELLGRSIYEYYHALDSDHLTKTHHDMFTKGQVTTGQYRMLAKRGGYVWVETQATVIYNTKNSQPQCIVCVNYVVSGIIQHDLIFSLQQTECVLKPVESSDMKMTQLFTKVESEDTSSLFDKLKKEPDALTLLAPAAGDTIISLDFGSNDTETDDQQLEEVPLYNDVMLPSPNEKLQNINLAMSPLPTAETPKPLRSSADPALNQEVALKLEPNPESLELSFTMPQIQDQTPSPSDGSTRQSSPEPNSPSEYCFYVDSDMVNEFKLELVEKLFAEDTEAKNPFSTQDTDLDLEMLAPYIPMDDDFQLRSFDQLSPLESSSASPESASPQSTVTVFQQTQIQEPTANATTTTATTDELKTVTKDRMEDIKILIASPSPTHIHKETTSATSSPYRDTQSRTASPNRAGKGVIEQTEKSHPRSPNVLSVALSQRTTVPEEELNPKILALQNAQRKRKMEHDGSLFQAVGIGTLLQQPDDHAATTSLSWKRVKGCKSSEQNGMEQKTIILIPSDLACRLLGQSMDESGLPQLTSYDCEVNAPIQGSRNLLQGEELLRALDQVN
Chain of Cytochrome P450 3A7 (Homo sapiens) (P24462 whole entry, looked up): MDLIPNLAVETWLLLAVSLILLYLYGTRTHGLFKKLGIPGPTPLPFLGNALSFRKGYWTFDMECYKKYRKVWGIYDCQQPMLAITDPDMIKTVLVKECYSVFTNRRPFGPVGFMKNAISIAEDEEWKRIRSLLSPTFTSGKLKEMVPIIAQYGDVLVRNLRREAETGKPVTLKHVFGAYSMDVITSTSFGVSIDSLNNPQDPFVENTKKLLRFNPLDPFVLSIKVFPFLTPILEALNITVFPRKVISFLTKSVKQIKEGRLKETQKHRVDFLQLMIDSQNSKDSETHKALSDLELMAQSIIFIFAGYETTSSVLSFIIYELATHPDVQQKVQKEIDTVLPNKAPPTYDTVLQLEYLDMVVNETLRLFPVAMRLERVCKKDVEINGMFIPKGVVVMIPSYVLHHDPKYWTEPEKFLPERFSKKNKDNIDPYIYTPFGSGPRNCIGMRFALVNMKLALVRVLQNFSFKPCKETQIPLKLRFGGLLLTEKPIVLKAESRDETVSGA

CCNc1nc(Cl)nc(NC(C)(C)C#N)n1
active: [1] 4.42 µM | [6] 1.77 µM
inactive: all other assays above

CCOC(=O)CC(SP(=O)(OC)OC)C(=O)OCC (stereo not drawn)
active: [9] 50 µM
not listed: [6]
inactive: all other assays above

CCc1cccc(C)c1N(C(=O)CCl)C(C)COC (stereo not drawn)
active: [1] 11.3 µM | [7] 37.9 µM | [10] 18 µM | [18] 50 µM
not listed: [4]
inactive: all other assays above
